# According to PubChem BioAssay:
# The source made the active and inactive calls. Unless noted, how the calls were made is not given here.
# Columns and labels:
# [1] = tested on: Wnt5a (protein binding on small-molecule microarray); assay: Wnt5a binders on small-molecule microarray, primary screen, biophysical, 635/667 nm fluorescence (AID 1142); conditions: 635 nm fluorescence, higher = more signal;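 further: fluorescence read at 667 nm with signal to noise per printed feature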
# [2] = cell viability in Huh7 cells, primary screen, cytotoxicity control for HCV replication inhibitor project, CellTiter-Glo luminescence, basal, 48 h (AID 1143); conditions: Huh7 HCV replicon, higher = more signal, called active from +8 up or from −8 down;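 further: Huh7 hepatoma cells carrying a hepatitis C replication reporter with no stimulus; test concentration not given here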
# [3] = P. aeruginosa biofilm formation inhibitors, primary screen, PAO1 strain, BacTiter-Glo luminescence, LB-PBS (AID 1144); conditions: 12 h, higher = more signal
# [4] = CREB reporter modulators without forskolin, primary screen, cell-based, PC12, CRE-LacZ reporter, unstimulated (AID 1145); conditions: no forskolin, luminescence, 4.5 h, higher = more signal, called active from +8 up or from −8 down
# [5] = CREB reporter modulators under forskolin, primary screen, cell-based, PC12, CRE-LacZ reporter, forskolin-stimulated (AID 1146); conditions: luminescence, 4.5 h, higher = more signal, called active from +8 up or from −8 down;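 further: PC12 cells with 6xCRE LacZ reporter stimulated by forskolin 10 µM; beta-galactosidase reporter signal reflecting CREB driven transcription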
# [6] = target: Streptavidin (Streptomyces avidinii) (UniProt P22629); assay: streptavidin binders on small-molecule microarray, primary screen, artefact control for SMM compound annotation, biophysical, 635/667 nm fluorescence (AID 1147); conditions: streptavidin binding, higher = more signal;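 further: signal reflects streptavidin binding to arrayed compounds as a control protein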
# Streptavidin (Streptomyces avidinii), sequence (P22629 whole entry, looked up): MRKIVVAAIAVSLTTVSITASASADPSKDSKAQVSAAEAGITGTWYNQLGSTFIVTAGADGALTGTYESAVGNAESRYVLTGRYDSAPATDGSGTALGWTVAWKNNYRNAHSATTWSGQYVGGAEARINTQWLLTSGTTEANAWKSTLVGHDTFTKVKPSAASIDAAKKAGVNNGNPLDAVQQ
# [7] = small-molecule binders of probe aInhba, primary screen, biochemical, small-molecule microarray, 635/667 nm fluorescence (AID 1148); conditions: higher = more signal;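 further: score merges 667nm spot fluorescence with signal-to-noise for antibody binding to printed compounds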
# Torsin-1A (Homo sapiens) [8] = target: Torsin-1A (Homo sapiens) (UniProt O14656); assay: torsin A binders from cell lysate, primary screen, small-molecule microarray, wild-type, 635/667 nm (AID 1149); conditions: COS7 hTOR1A-WT lysate, 635 nm fluorescence, higher = more signal
# Torsin-1A (Homo sapiens), sequence (O14656 whole entry, looked up): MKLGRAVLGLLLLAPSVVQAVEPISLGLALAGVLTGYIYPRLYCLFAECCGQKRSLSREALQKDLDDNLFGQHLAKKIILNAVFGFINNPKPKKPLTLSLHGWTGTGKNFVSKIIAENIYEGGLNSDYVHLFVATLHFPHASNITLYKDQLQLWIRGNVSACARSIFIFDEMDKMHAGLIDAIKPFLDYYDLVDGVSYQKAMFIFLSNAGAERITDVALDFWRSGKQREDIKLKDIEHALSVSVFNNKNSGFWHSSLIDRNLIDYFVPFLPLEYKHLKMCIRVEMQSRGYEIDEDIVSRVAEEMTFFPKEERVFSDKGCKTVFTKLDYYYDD
# Torsin-1A (Homo sapiens) [9] = target: Torsin-1A (Homo sapiens) (UniProt O14656); assay: small-molecule binders of mutant TOR1A in lysate, primary screen, cell lysate, small-molecule microarray, COS7 lysate, 635/667 nm fluorescence (AID 1150); conditions: COS7 hTOR1A mutant lysate, 635 nm fluorescence, higher = more signal;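 further: score pools 667 nm emission and signal to noise measuring lysate protein binding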
# [10] = tested on: Sonic hedgehog protein (Shh); assay: small-molecule binders of Shh protein, primary screen, biochemical, small-molecule microarray, 635/667 nm fluorescence (AID 1151); conditions: small-molecule microarray binding, 635 nm fluorescence; higher = more signal;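 further: Shh protein binding to compounds spotted on small-molecule microarray slides; score combines spot fluorescence intensity with signal-to-noise across triplicate slides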
# [11] = E. coli DRC41 culture turbidity changes, primary screen, E. coli filamentation inducer project, strain DRC41, OD650, 48 h (AID 1152);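 further: E. coli MC1000 strain DRC41 lacking acrAB efflux pump and sulA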; conditions: E. coli DRC41 (acrAB sulA), higher = more signal, called active from +8 up or from −8 down
# [12] = small-molecule binders of probe aLefty1, primary screen, biochemical, small-molecule microarray, 635/667 nm fluorescence (AID 1153); conditions: higher = more signal;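 further: score merges spot fluorescence with signal-to-noise ratio from the scanned slide images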
# [13] = PSAC antagonists in infected red cells, primary screen, cell-based, P. falciparum Indochina, OD700, 1 h (AID 1154); conditions: P. falciparum Indochina infected RBC osmotic lysis, higher = more signal, called active from +8 up or from −8 down
# [14] = PSAC antagonists in infected red cells, primary screen, cell-based, P. falciparum Indochina, OD700, 2 h (AID 1155);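 further: lysis reports solute entry through the parasite surface anion channel PSAC; channel blockers reduce lysis of infected cells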; conditions: P. falciparum Indochina infected erythrocytes, osmotic lysis OD700; higher = more signal, called active from +8 up or from −8 down
# [15] = osmotic lysis modulators in infected erythrocytes, primary screen, PSAC antagonist project, cell-based, P. falciparum Indochina, OD700, 3 h (AID 1156); conditions: higher = more signal, called active from +8 up or from −8 down
# [16] = PSAC antagonists in infected red cells, primary screen, cell-based, P. falciparum Indochina, OD700, 18 h (AID 1157); conditions: P. falciparum Indochina infected erythrocytes, osmotic lysis OD700, 18 h; higher = more signal, called active from +8 up or from −8 down
# [17] = modulators of S6 phosphorylation in cells, primary screen, cell-based, A549, cytoblot, luminescence, serum-stimulated (AID 1158); conditions: A549 phospho-S6 cytoblot, 5 h, higher = more signal;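 further: serum-stimulated A549 lung adenocarcinoma cells; signal is phosphorylated S6 detected by cytoblot immunostaining with HRP secondary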
# [18] = target: NADPH oxidase 2 (Homo sapiens) (UniProt P04839); assay: NOX2-dependent H2O2 signal modulators, primary screen, NOX inhibitor project, cell-based, HEK293-NOX2, PMA-stimulated, Amplex Red fluorescence (AID 1159); conditions: 45 min, higher = more signal, called active from +8 up or from −8 down; further: test concentration not given here
# NADPH oxidase 2 (Homo sapiens), sequence (P04839 whole entry, looked up): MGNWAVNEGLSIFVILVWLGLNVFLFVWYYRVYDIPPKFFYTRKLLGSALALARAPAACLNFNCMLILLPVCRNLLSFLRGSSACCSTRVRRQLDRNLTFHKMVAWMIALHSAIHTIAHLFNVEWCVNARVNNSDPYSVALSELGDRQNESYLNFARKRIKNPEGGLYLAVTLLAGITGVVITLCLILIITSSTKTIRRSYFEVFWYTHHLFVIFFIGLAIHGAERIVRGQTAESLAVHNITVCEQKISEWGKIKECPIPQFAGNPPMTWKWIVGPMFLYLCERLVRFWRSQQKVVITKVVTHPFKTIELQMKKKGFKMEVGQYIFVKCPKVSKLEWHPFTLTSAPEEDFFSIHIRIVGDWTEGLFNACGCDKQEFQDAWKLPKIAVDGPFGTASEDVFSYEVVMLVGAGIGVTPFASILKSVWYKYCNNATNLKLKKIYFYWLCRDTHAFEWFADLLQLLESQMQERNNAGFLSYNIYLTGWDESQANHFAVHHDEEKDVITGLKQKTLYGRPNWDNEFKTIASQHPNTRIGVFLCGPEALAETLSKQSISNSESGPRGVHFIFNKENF
# [19] = target: NADPH oxidase 4 (Homo sapiens) (UniProt Q9NPH5); assay: NOX4-dependent H2O2 signal modulators, primary screen, NOX inhibitor project, cell-based, HEK293-NOX4, tetracycline-induced, Amplex Red fluorescence (AID 1160); conditions: 45 min, higher = more signal, called active from +8 up or from −8 down
# NADPH oxidase 4 (Homo sapiens), sequence (Q9NPH5 whole entry, looked up): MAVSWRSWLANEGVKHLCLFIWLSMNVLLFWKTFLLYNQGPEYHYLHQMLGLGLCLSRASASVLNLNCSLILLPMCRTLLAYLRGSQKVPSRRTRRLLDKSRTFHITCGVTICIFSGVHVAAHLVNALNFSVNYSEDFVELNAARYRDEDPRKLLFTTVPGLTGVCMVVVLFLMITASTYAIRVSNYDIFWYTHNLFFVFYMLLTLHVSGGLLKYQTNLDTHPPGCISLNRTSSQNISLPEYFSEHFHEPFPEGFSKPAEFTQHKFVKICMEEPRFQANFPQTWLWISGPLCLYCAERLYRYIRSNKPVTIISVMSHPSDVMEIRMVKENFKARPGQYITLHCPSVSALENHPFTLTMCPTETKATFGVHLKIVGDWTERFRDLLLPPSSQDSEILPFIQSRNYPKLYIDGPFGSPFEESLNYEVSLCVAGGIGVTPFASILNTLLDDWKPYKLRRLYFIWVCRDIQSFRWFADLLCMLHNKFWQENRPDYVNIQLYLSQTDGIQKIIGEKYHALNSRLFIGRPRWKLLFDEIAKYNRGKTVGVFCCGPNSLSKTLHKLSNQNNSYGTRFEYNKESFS
# [20] = target: NADPH oxidase 5 (Homo sapiens) (UniProt Q96PH1); assay: NOX5-dependent H2O2 signal modulators, primary screen, NOX inhibitor project, cell-based, HEK293-NOX5, Amplex Red fluorescence (AID 1161); conditions: HEK293-NOX5, ionomycin, 45 min, higher = more signal
# NADPH oxidase 5 (Homo sapiens), sequence (Q96PH1 whole entry, looked up): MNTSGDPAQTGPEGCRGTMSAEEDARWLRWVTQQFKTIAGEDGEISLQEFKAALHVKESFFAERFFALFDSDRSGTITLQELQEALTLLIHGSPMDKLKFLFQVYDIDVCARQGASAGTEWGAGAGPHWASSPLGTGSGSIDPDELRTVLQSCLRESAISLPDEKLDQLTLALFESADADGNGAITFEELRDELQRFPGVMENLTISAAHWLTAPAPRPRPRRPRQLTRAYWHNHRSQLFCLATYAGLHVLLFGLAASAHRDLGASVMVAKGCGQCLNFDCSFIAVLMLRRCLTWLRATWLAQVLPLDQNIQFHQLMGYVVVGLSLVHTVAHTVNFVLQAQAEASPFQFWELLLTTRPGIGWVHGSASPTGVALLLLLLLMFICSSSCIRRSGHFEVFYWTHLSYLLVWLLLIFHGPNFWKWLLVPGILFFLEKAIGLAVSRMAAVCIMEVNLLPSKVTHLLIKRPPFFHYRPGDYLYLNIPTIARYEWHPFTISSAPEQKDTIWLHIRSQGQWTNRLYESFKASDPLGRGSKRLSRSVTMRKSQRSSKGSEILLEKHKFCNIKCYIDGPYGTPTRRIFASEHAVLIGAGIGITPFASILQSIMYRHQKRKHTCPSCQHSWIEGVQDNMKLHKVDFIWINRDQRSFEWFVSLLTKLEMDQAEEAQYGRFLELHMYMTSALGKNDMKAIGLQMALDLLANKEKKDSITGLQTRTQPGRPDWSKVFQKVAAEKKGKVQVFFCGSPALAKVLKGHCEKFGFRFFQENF
Compound,composite z-score [1],z-score [2],z-score [3],z-score [4],z-score [5],composite z-score [6],composite z-score [7],composite z-score (Torsin-1A (Homo sapiens) [8]),composite z-score (Torsin-1A (Homo sapiens) [9]),composite z-score [10],z-score [11],composite z-score [12],z-score [13],z-score [14],z-score [15],z-score [16],z-score [17],z-score [18],z-score [19],z-score [20]
CC(=O)n1cc(C(O)C2C=CC3C(=O)N(c4ccccc4)C(=O)C3N2Nc2ccc([N+](=O)[O-])cc2)c2ccccc21 (stereo not given),0.199,-0.547 (inactive),-0.197 (inactive),-0.322 (inactive),-0.647 (inactive),0.808,-0.0371,-0.268,0.475,-0.0727,-1.2 (inactive),0.272,17 (active),3.57 (inactive),1.13 (inactive),0.954 (inactive),-0.75,-0.808 (inactive),-2.56 (inactive),-1.91
CCOC(=O)C[C@H]1[C@H](OC(=O)c2cc3ccccc3oc2=O)[C@@H](NC(=O)c2ccccc2)c2cc(OCCCO)ccc2N1C(=O)c1ccc2ccccc2n1,0.343,-0.468 (inactive),0.594 (inactive),9.1 (active),-0.539 (inactive),0.865,-0.0405,0.0356,0.611,0.954,0.0582 (inactive),-0.0969,10.4 (active),1.33 (inactive),1.17 (inactive),0.599 (inactive),-0.253,0.543 (inactive),0.43 (inactive),1.44
COC(=O)[C@@]1(Cc2ccc(F)cc2)[C@H]2c3cc(C(=O)N(C)C)n(Cc4ccc(Cl)c(C(F)(F)F)c4)c3C[C@H]2CN1C(=O)c1ccccc1,0.156,-2.95 (inactive),0.44 (inactive),1.34 (inactive),0.778 (inactive),2.37,0.588,0.146,0.751,-0.823,-1.91 (inactive),1.54,7.17 (inactive),2.13 (inactive),0.512 (inactive),1.72 (inactive),-0.186,0.23 (inactive),-1.2 (inactive),0.627
O=C1O[C@H](c2ccccc2)[C@H](c2ccccc2)N2[C@H]1[C@@H](C(=O)N1CCCCCCC1)[C@]1(C(=O)Nc3ccc(C#CCCO)cc31)[C@H]2c1ccccc1OCCO,2.73,-3.61 (inactive),0.999 (inactive),-0.698 (inactive),-1.19 (inactive),4.08,2.33,3.84,3.83,2.53,0.609 (inactive),2.89,1.54 (inactive),1.19 (inactive),2.13 (inactive),0.565 (inactive),-0.319,1.31 (inactive),0.959 (inactive),1.67
O[C@@H](Cc1ccccc1)[C@H]1C2C=CCCC=C2CN1Cc1cccc(Cl)c1 (stereo not given in full),0.35,-1.1 (inactive),-0.829 (inactive),3.56 (inactive),2.78 (inactive),0.513,0.0173,0.739,-0.453,1.2,1.31 (inactive),0.0701,2.58 (inactive),0.499 (inactive),1.33 (inactive),0.108 (inactive),0.399,-0.318 (inactive),-1.27 (inactive),-0.609
COCCOC(=O)N1C(=O)[C@@]2(c3cc(C#CCC(C(=O)OC)C(=O)OC)ccc31)[C@H](C(=O)N1CCN(c3ncccn3)CC1)[C@H]1C(=O)O[C@H](c3ccccc3)[C@H](c3ccccc3)N1[C@@H]2c1ccccc1OCCO,0.833,-3.78 (inactive),1.13 (inactive),-0.337 (inactive),-0.374 (inactive),0.39,0.326,0.135,0.579,2.19,-0.646 (inactive),0.312,3.14 (inactive),1.55 (inactive),0.391 (inactive),0.533 (inactive),0.0555,1.45 (inactive),0.851 (inactive),1.3
CC(CO)N1C(=O)[C@@H]2C3C(=O)OCCC/C=C\[C@H]3OC23C=CCN(C(C)(C)C)C(=O)[C@@H]13 (stereo not given in full),-0.221,0.559 (inactive),-0.818 (inactive),-0.488 (inactive),0.636 (inactive),-0.221,-0.128,1.17,2.21,0.777,0.458 (inactive),-0.0984,0.943 (inactive),0.752 (inactive),2.51 (inactive),0.477 (inactive),-0.0054,0.89 (inactive),-0.437 (inactive),0.886
CC1(C)[C@@H]2CC(C(O)C3C=CC4C(=O)N(Cc5ccccc5)C(=O)C4N3n3cnnc3)=C[C@H]1C2 (stereo not given in full),0.253,-0.346 (inactive),0.132 (inactive),-0.126 (inactive),0.34 (inactive),0.512,-0.0375,1.49,1.33,0.414,-0.316 (inactive),0.0451,1.31 (inactive),1.24 (inactive),0.313 (inactive),0.927 (inactive),-0.688,-0.14 (inactive),0.741 (inactive),0.273
